This is a sample that favours compounds with a hit; in the whole collection about 3.5% have one here.
FBW7 activator – human FBW7 E3 ligase activation, primary screen. normalized activity (activation), % at 26.1 µM. AlphaScreen FBW7–phospho-cyclin E peptide binding, activator screen. hit rate 0.13% among 650,000. AID 1259310. Q969H0; in the data active = normalized activity above about 1.9%;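 note: purified mutant Fbw7 with reduced substrate affinity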
TEAD-YAP inh – TEAD-YAP interaction inhibition | inhibition, % at 9.12 µM | hit rate 1.4% among 640,000 | HEK-TIYL cells, TEAD-Gal4/YAP UAS-luciferase luminescence | AID 1259422; in the data active = inhibition above about 32%;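 note: 0% = median of test compound wells and 100% = reference inhibitor wells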
MITF inh – inhibitors of human MITF; hit rate 0.91% among 650,000; O75030; inhibition, % at 2.6 µM; AlphaScreen MITF homodimerization, bead proximity signal; AID 1259374; in the data active = inhibition above about 50%;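 note: 0% = vehicle wells with protein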
Target sequence (O75030 whole entry, looked up): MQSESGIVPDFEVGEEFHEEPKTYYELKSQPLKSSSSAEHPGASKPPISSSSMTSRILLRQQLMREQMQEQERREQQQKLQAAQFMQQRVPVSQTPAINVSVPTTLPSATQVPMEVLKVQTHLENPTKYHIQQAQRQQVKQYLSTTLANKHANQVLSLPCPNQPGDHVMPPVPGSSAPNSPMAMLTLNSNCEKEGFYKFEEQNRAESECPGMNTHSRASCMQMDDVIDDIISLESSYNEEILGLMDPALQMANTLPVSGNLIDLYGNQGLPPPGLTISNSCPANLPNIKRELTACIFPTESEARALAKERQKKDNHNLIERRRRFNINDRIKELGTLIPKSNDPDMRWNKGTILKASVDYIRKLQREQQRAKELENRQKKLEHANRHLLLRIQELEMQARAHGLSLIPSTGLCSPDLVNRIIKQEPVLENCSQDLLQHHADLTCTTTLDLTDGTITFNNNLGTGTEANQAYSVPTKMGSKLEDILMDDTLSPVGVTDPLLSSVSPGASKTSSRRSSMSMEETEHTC
GPR151 activ – human GPR151 activation. activation, % at 11.2 µM. Q8TDV0. hit rate 1% among 650,000. AID 1508602. PathHunter beta-arrestin GPR151 cells, luminescence; in the data active = activation above about 4.9%;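 note: 0% = median of compound wells and 100% = cells with positive control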
Starred values were filed as active, the others as inactive.

SMILES	FBW7 activator	TEAD-YAP inh	MITF inh	GPR151 activ
COCCOC(=O)c1[nH]c2c(c1C)C(=O)CC(c1cccs1)C2 (stereo not given)	1	49*	15	0
COCCNC(=O)CN(C(=O)CCC(=O)Nc1ccccn1)c1ccc2c(c1)OCO2	0	-5	8	-1
COC(=O)c1cnn2c(C(F)(F)F)cc(-c3ccc(C)cc3)nc12	0	-10	-4	0
CC(Sc1nncs1)C(=O)NC1CCCc2ccccc21 (stereo not given)	0	-1	-8	1
Cc1c(Cl)cccc1NC(=O)C1CCN(C(=O)Cc2ccccc2)CC1	0	4	-1	0
CC1Cc2cc(S(=O)(=O)N(C)CC(=O)Nc3cccnc3)ccc2N1C(=O)C1CC1 (stereo not given)	0	39*	8	-1
O=C1/C(=C/c2ccc3c(c2)OCO3)CS(=O)(=O)c2ccccc21	0	-14	9	0
CCCCCCOc1ccc(N2C(=O)CC(N3CCC(C(N)=O)(N4CCCCC4)CC3)C2=O)cc1 (stereo not given)	0	-6	3	-1
O=C(O)Cn1cnc2sc3c(c2c1=O)CCC3	-1	1	30	-1
COC(=O)c1cc(S(=O)(=O)NCc2ccc(OC)cc2)cn1C	0	-4	14	1
Cc1n[nH]c(C)c1N1C(=O)c2cccc3c(N4CCCCC4)ccc(c23)C1=O	0	4	-2	3
COc1ccc(C(NC(C)=O)c2c(OC(C)=O)ccc3ccccc23)cc1 (stereo not given)	1	62*	15	0
COc1cc2nc(C)[nH]c2cc1OC	0	-1	2	-1
CC1=C(C(=O)Nc2ccccn2)C(c2ccccc2C(F)(F)F)C2=C(CCCC2=O)N1 (stereo not given)	0	0	-13	-2
CC1CCN(C(=O)c2ccc3nc(N4C(=O)CCC4=O)sc3c2)CC1	1.9*	-10	17	0
CCOc1ccc2c(c1)C(C)=CC(C)(C)N2S(=O)(=O)c1ccc(Br)cc1	0	61*	5	1
Oc1c(C(Nc2cccnc2)c2ccsc2)ccc2cccnc12 (stereo not given)	0	50*	18	1
CC1CCN(c2ncnc(N)c2[N+](=O)[O-])CC1	0	28	18	3
Oc1cc2c(cc1O)C1c3ccc(O)c(O)c3OCC1(O)C2 (stereo not given)	0	21	116*	-2
Nc1ccc(-c2nc3cc4ccccc4cc3[nH]2)cc1	0	35*	-1	0
NC(=O)CCn1nc(C(F)(F)F)c2cccn2c1=O	0	-7	-5	-1
C/C(=N\N=C(/N)SC1CC(=O)N(c2ccc(C(=O)O)cc2)C1=O)c1ccc(Cl)cc1 (stereo not given)	0	1	-9	1
CC(C)c1ccc2oc(-c3ccc(N)cc3O)nc2c1	0	87*	-3	-1
COC(=O)CCCCCNC(=O)COc1ccc(Cl)cc1Cl	1	69*	14	-1
CC(NC(=O)c1cc(Br)ccc1Cl)c1ccncc1 (stereo not given)	0	5	10	3
SMILES	FBW7 activator	TEAD-YAP inh	MITF inh	GPR151 activ
O=C(N/N=C/c1ccc(O)cc1O)c1ccc2c(c1)OCCO2	0	61*	18	1
COc1ccc(-c2nc(NCc3ccccc3)c3ncn(-c4ccccc4)c3n2)cn1	0	8	-1	-1
CCN=Cc1c(O)n(-c2ccccc2OC)c(=O)[nH]c1=O	0	-6	0	1
CCOC(=O)c1cnc(OC)[nH]c1=O	0	3	-5	0
c1ccc(Oc2nc(NCCN3CCOCC3)c3ncn(-c4ccccc4)c3n2)cc1	0	34*	20	1
c1ccc(COc2ccc(OCCn3cncn3)cc2)cc1	0	-17	2	-1
Cc1cc(N2CCCCC2)nc(NCCNS(=O)(=O)Cc2ccccc2)n1	0	55*	4	-1
COc1ccc(NC(=O)C(=O)NC2CCCC2)c(OC)c1	0	-10	2	-1
CCOC(=O)c1c(C)[nH]c(C)c1C(=O)COC(=O)c1ccc2[nH]c(C)c(C)c2c1	0	66*	-6	-1
Cc1cc(OCCN2CCCCCC2)ccc1[N+](=O)[O-]	0	-4	20	-1
COC(=O)C1=C(C)Nc2ncnn2C1c1cc(Br)c(O)c(OC)c1 (stereo not given)	0	-20	-8	-1
O=C(Cn1cnc2scc(-c3ccc4ccccc4c3)c2c1=O)NCc1ccccc1	1	37*	6	-1
CCCC(=O)Nc1nn2c(CCC)nnc2s1	0	-4	0	0
COc1ccccc1Nc1nc(NCc2ccco2)c2ccccc2n1	0	4	-7	-1
O=c1c(CN2CCc3ccccc3C2)coc2ccccc12	0	34*	31	1
COc1ccc(Nc2nc(N)nc(CN3CCC(C(N)=O)CC3)n2)cc1	0	0	-9	0
O=C(NCCC12CC3CC(CC(C3)C1)C2)c1cc([N+](=O)[O-])ccc1Cl	0	46*	8	-1
Clc1cccc(OCCn2cncn2)c1Cl	0	-5	47	1
COc1ccc(C(=O)N(CC2CCC2)CC2CCCO2)cc1OC1CCN(C(C)C)CC1 (stereo not given)	0	-7	-10	2
Cc1ccc(C(=O)c2cc([N+](=O)[O-])ccc2N2CCOCC2)c(C)c1	0	62*	15	-1
CC1(C)c2ssc(=S)c2-c2ccccc2N1C(=O)c1ccccc1	-1	57*	17	4
C=CCN1C(=O)/C(=C/c2ccc(OC(C)=O)c(OCC)c2[N+](=O)[O-])SC1=S	-1	37*	21	0
Cc1c(N)cccc1-c1nc2ccccc2s1	0	35*	0	-2
O=C(COc1ccccc1)Nc1nnc(SCC(=O)Nc2ccccc2F)s1	0	-4	0	0
CC(=O)Oc1ccc(Cl)cc1N1C(=O)c2ccc([N+](=O)[O-])cc2C1=O	0	-8	-3	0
COc1ccc2cc(-c3cc(C(=O)N4CCN(CCO)CC4)c4ccccc4n3)ccc2c1	0	70*	-1	-1
COc1ccccc1NC(=S)NC(=O)c1ccccc1OC	0	39*	7	-1
Oc1cccc(/C=N/NC(=S)NCCN2CCOCC2)c1O	-1	-18	106*	0

High-throughput results: PubChem, The Scripps Research Institute Molecular Screening Center
